The structures appear in SMILES notation. Values joined by “and” are separate entries in the source; they are usually repeats but may differ in a detail not shown here. Equal values may be shown once. Records with an inconclusive call do not appear. Active and inactive are the calls of the source. How the source made its calls: active means hit-call score of the fitted dose curve at least 0.9, where 1 is the maximum; inconclusive means response in the unintended direction; inactive means score below 0.9.

Results on 28 molecules are retold here after PubChem BioAssay (EPA / NIEHS).

The target of this experiment is Cytochrome P450 2C19 (Homo sapiens) (UniProt P33261). Nature of the experiment: NVS_ADME_hCYP2C19: NovaScreen (NVS) CYP450-related Enzyme Activity (ADME) Assay for human CYP2C19 (AID 2283113).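 On AC50: potency for inhibition seen as loss of fluorescent signal.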 As for the experimental part: NVS_ADME_hCYP2C19 is a biochemical, single-readout assay that uses extracted gene-proteins from insect cells in a cell-free assay. Measurements were taken 1 hour after chemical dosing in a 96-well plate.NVS_ADME_hCYP2C19 is one of one assay component(s) measured or calculated from the NVS_ADME_hCYP2C19 assay. It is designed to make measurements of enzyme activity, a form of enzyme reporter, as detected with fluorescence intensity signals by Fluorescence technology.Data from the assay component NVS_ADME_hCYP2C19 was analyzed into 1 assay endpoint. This assay endpoint, NVS_ADME_hCYP2C19, was analyzed in the positive analysis fitting direction relative to Acetonitrile as the negative control and baseline of activity. Using a type of enzyme reporter, loss-of-signal activity can be used to understand changes in the enzymatic activity as they relate to the gene CYP2C19. Furthermore, this assay endpoint can be referred to as a primary readout, because this assay has produced multiple assay endpoints where this one serves a enzymatic activity function. To generalize the intended target to other relatable targets, this assay endpoint is annotated to the cyp intended target family, where the subfamily is xenobiotic metabolism.
Binding assays used specific radioligands (tritiated, iodinated) with non-radioactive competitive displacement ligands in agonist or antagonist protocols (as indicated) and various reference compounds and inhibitors to titrate specific binding to receptors and transporters. Most enzyme assays (CYPs, kinases, phosphatases, proteases, HDACs) used recombinant protein and specific substrates (fluorescence mostly, some colorimetric and radioactive) and inhibitors, followed by a biochemical separation of substrate and product. All assays for the biochemical HTS were initially run in duplicate at a single concentration (10 uM for CYP450 assays and 25 uM for all others). […] Each assay was run with positive and negative controls, and concurrent controls on every plate. The follow-up (secondary) screen tested active chemical-pairs in concentration series, as well as a few additional assays not tested in the primary screen, some selected negative inactives, and several cases re-run in the concentration series for confirmatory purposes.
For `O=C(O)c1nc(Cl)ccc1Cl`, the outcome was inactive.

As usually defined, the AC50 is the concentration at which the activity in the assay is half-maximal. With `C=CC1(C)OC(=O)N(c2cc(Cl)cc(Cl)c2)C1=O` (stereo not drawn), the AC50 was 5.01 µM (active) and 10 µM (active) and 1.87 µM (active).

As for `COP(=S)(OC)Oc1nc(Cl)c(Cl)cc1Cl`, the AC50 was 10 µM (active).

For the molecule `N#CC(CCc1ccc(Cl)cc1)(Cn1cncn1)c1ccccc1` (stereo not drawn), the AC50 is 0.191 µM (active).

`N#Cc1nn(-c2c(Cl)cc(C(F)(F)F)cc2Cl)c(N)c1S(=O)C(F)(F)F` (stereo not drawn): the AC50 was 0.751 µM (active).

As for `CCOC(=O)CC(SP(=S)(OC)OC)C(=O)OCC` (stereo not drawn), the AC50 was 0.032 µM (active).

For `CCOC(=O)C(Cl)Cc1cc(-n2nc(C)n(C(F)F)c2=O)c(F)cc1Cl` (stereo not drawn), the AC50 was 10 µM (active).

Consider `CS/C(C)=N/OC(=O)N(C)SN(C)C(=O)O/N=C(\C)SC`, for which the AC50 is 3.43 µM (active).

In the case of `CC1COC(Cn2cncn2)(c2ccc(Oc3ccc(Cl)cc3)cc2Cl)O1` (stereo not drawn), the AC50 was 0.0258 µM (active).

Consider `CCNc1nc(Cl)nc(NC(C)C)n1`, for which the AC50 is 10 µM (active).

For the molecule `CCCCC(CC)COC(=O)c1ccccc1C(=O)OCC(CC)CCCC` (stereo not drawn), the molecule was classed as inactive.

On to `CN(C)C(=S)SSC(=S)N(C)C`, for which the AC50 is 0.78 µM (active).

For the molecule `COC(=O)N(OC)c1ccccc1COc1ccn(-c2ccc(Cl)cc2)n1`, the AC50 was 0.72 µM (active).

For `CCOP(=S)(OCC)SCn1c(=O)oc2cc(Cl)ccc21`, the AC50 is 0.215 µM (active).

On to `Cc1ccc(-c2c(Cl)nc(C#N)n2S(=O)(=O)N(C)C)cc1`, for which the AC50 was 7.38 µM (active).

On to `CCCC1COC(Cn2cncn2)(c2ccc(Cl)cc2Cl)O1` (stereo not drawn), for which the AC50 is 0.721 µM (active).

Take `CCCCNC(=O)OCC#CI`: the AC50 was 1.81 µM (active) and 2.46 µM (active).

For `OC(c1ccc(Cl)cc1)(c1cncnc1)c1ccccc1Cl` (stereo not drawn), the AC50 was 0.136 µM (active).

For the molecule `CC(C)Oc1cc(-n2nc(C(C)(C)C)oc2=O)c(Cl)cc1Cl`, the call was inactive.

With `CCCN(CCC)c1c([N+](=O)[O-])cc(S(N)(=O)=O)cc1[N+](=O)[O-]`, the AC50 is 1.34 µM (active) [middle of 4 runs].

Take `COC(=O)C(C)Oc1ccc(Oc2ccc(Cl)cc2Cl)cc1` (stereo not drawn): the AC50 is 10 µM (active) and 14.1 µM (active) and 7.91 µM (active).

Turning to `COc1ccc(C(c2ccc(OC)cc2)C(Cl)(Cl)Cl)cc1`, the AC50 was 7 µM (active).

Regarding `CNC(=S)S`, the AC50 is 7.58 µM (active).

In the case of `C#CCOS(=O)OC1CCCCC1Oc1ccc(C(C)(C)C)cc1` (stereo not drawn), the AC50 is 14.3 µM (active).

Take `CCCCOC(=O)c1ccccc1C(=O)OCCCC`: the AC50 was 6.73 µM (active) and 7.37 µM (active).

`CCON=C(CC)C1=C(O)CC(c2c(C)cc(C)cc2C)CC1=O` (stereo not drawn): the AC50 was 3.37 µM (active).

With `Fc1ccc(Oc2ccnc3cc(Cl)cc(Cl)c23)cc1`, the molecule was called inactive.

Take `C=CCC1=C(C)[C@@H](OC(=O)[C@@H]2[C@@H](C=C(C)C)C2(C)C)CC1=O`: the AC50 is 6.39 µM (active).
